Most compounds without a hit are left out; they make up all but 2.5% or so of the library.
Cruzain inh noDet – qHTS Assay for Promiscuous and Specific Inhibitors of Cruzain (without detergent); hit rate 2.3% among 200,000; Potency, µM, usual class: inhibitors; Cruzipain (Trypanosoma cruzi), P25779; purified cruzain, Z-FR-AMC fluorescence, no detergent; note: nearly all actives have a fitted effect of over 40% in size
Target sequence (P25779 123-467 limits assumed): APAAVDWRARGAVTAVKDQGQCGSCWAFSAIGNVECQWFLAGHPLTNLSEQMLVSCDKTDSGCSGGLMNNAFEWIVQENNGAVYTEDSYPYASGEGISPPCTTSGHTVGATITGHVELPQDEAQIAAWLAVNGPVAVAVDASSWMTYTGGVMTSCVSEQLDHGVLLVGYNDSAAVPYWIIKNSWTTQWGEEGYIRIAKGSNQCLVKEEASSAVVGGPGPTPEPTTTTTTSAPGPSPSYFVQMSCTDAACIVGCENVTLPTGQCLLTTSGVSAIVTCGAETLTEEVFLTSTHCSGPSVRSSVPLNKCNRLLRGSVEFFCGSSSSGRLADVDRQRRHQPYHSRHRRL
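Purified cruzain at 1.5 nM, pre-incubated 15 min with compound at room temperature in 100 mM sodium acetate pH 5.5, 5 mM DTT, 0.00005% Triton X-100. Reaction started with 2 uM Z-FR-AMC; AMC fluorescence increase over 60 s gives rate.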
Cruzain Triton – qHTS Assay for Promiscuous and Specific Inhibitors of Cruzain (with detergent); Cruzipain (Trypanosoma cruzi), P25779; purified cruzain, Z-FR-AMC fluorescence, 0.01% Triton; Potency, µM, hits mostly inhibitors; hit rate 0.43% among 200,000; AID 1478, 2009; note: nearly all actives have a fitted effect of over 40% in size
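Detergent-containing run (0.01% Triton X-100) in acetate buffer pH 5.5 with 5 mM DTT: enzyme at 1.5 nM final, 15 min compound preincubation at room temperature, then 2 uM Z-FR-AMC substrate. Activity taken as 60 s fluorescence increase at 360/450 nm.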
Large screens that a line does not name were inactive. Calls come from the whole dose curve; as a rule, active = well fitted curve in the direction sought with a large enough effect; inconclusive = small, poorly fitted or top-dose-only effect, or another doubt; inactive = no such curve, though single readings can be large; an effect the other way counts as inactive or inconclusive.

CCSc1nnc2c(n1)OC=Nc1ccc(Br)cc1-2	none
O=C(N/N=C\c1ccc(-c2ccccc2[N+](=O)[O-])o1)C1COc2cc3ccccc3cc2O1 (configuration not stated)	Cruzain inh noDet 7.9µM
N#C/C(=C\NC(=S)c1ccncc1)c1nc2ccccc2s1	none
O=C1C[C@H]2OCC=C3CN4CC[C@@]5(C(=O)O)[C@H](N1)C2[C@H]3C[C@H]45 (some centres not stated)	none
CCN1CCN(C(=O)c2ccc3c(=O)n(CCC4=CCCCC4)c(=O)[nH]c3c2)CC1	none
O=C(Nc1nc(-c2ccncc2)cs1)c1ccc(S(=O)(=O)N2CCOCC2)cc1	none
COc1ccc(NC(=O)c2c(Nc3ccccc3)sc(C(=O)c3ccc(F)cc3)c2N)cc1	Cruzain inh noDet 10µM
CC1=NN(c2ccc(Br)cc2)C(=O)/C1=C/c1cccs1	none
Cc1nc(CC(=O)Nc2ccc(C(N)=O)cc2)cs1	none
COc1ccc(OCC(=O)OCc2cc(=O)n3nc(C4CC4)sc3n2)cc1	none
CCOC(=O)Nc1ccc(C)cc1C	none
CCc1ccc(C(=O)c2c(N)c(-c3nc(-c4ccc5c(c4)OCO5)cs3)c3ccccn23)cc1	Cruzain inh noDet 2.5µM
O=C(CSCc1cnn(-c2ccccc2)c1-n1cccc1)NCc1ccc(F)cc1	none
O=S(=O)(O)c1cc(O)c2c(O)c(N=Nc3cccc4ccccc34)c(S(=O)(=O)O)cc2c1	none
Cc1ccc(CSc2sc(C(=O)c3ccccc3)c(N)c2C#N)cc1	Cruzain inh noDet 20µM
COc1ccc(Nc2nc(-c3cccs3)cs2)cc1	Cruzain inh noDet 15.8µM
CCCCCC(=O)Nc1nc(C)c(-c2csc(Nc3cc(OC)ccc3OC)n2)s1	Cruzain inh noDet inconclusive
COc1ccc(OC)c2sc(N3CCN(C(=O)c4ccc5c(c4)CCCC5)CC3)nc12	none
COc1ccc2cc3cc(C(=O)NCc4ccccn4)oc3nc2c1	Cruzain inh noDet inconclusive, Cruzain Triton 32µM
N#Cc1c(SCc2ccccc2)sc(C(=O)c2ccccc2)c1N	none
COc1ccc(C2c3c(ccc4ccccc34)Oc3ncn4nc(Cc5ccccc5)nc4c32)cc1OC (configuration not stated)	Cruzain inh noDet inconclusive
CCOc1ccc(NCc2nnc(SCC(=O)Nc3nc(-c4ccccc4)cs3)n2-c2ccccc2)cc1	Cruzain inh noDet 25µM
Cc1ccc(S(=O)(=O)N2CCCCC2)cc1NC(=O)COC(=O)CNC(=O)c1cc(Cl)cc([N+](=O)[O-])c1	Cruzain inh noDet 20µM, Cruzain Triton 10µM
COc1ccc(S(=O)(=O)Nc2ccc(F)cc2)cc1N(C)S(=O)(=O)c1ccc(Cl)cc1	Cruzain inh noDet 20µM
Cc1oc2c(cc(NS(=O)(=O)c3ccc(F)cc3)c3ccccc32)c1C(=O)OCc1ccccc1	Cruzain inh noDet inconclusive
CCOC(=O)c1cc(-c2ccccc2)n(-c2cccc(C(=O)Nc3cccc(F)c3)c2)c1C	Cruzain inh noDet 10µM
COc1cccc(NC(=O)/C(C#N)=C/c2ccc(-c3ccc(C)cc3)o2)c1	Cruzain inh noDet inconclusive
Cc1c(C)n(Cc2ccc(F)cc2)c2ccc(C(=O)N3CCN(c4ccc(Cl)cc4)CC3)cc12	Cruzain inh noDet 7.9µM
c1ccc(N/N=C(\Cc2nc3ccccc3[nH]2)c2ccccc2)cc1	none
Cc1cccc(CSc2ccc3nnc(-c4cccs4)n3n2)c1	Cruzain inh noDet 32µM
CC(C)n1nc(C(=O)Nc2nc3ccc(S(C)(=O)=O)cc3s2)c2ccccc2c1=O	none
CSc1ccc(/C=C(/NC(=O)c2ccc(C)cc2)C(=O)Nc2cccc(F)c2)cc1	Cruzain inh noDet 20µM
O=C1C=CC(=O)c2c(O)c(Cl)c(Cl)c(O)c21	none
COc1c(C)cc(Br)cc1C(=O)Nc1ccc(C)cc1[N+](=O)[O-]	Cruzain inh noDet 25.1µM
O=C(NC1CCCC1)C(c1ccsc1)N(CCc1ccccc1)C(=O)Cc1cccs1 (configuration not stated)	Cruzain inh noDet inconclusive
CC(C)COc1ccc(C(=O)Nc2cc3nn(-c4ccccc4)nc3cc2Cl)cc1	none
CCOC(=O)c1sc(NC(=O)CSc2nc3c(c(-c4ccc(OC)cc4)c2C#N)CCCC3)c(C#N)c1C	Cruzain inh noDet 3.16µM
COc1ccc2nc(NCN3C(=O)c4ccccc4C3=O)sc2c1	none
CS(=O)(=O)c1cccc(-c2nnc(NC(=O)c3ccc4c(c3)OCCO4)o2)c1	none
N=C(N)S/C=C\C(=O)O	none
N#Cc1c(NC(=O)Cn2nc(C(F)(F)F)c3c2CCCC3)sc2c1CCC2	Cruzain inh noDet 7.94µM
N#C/C(=C\c1ccc(-c2ccccc2[N+](=O)[O-])o1)C(=O)Nc1nc(-c2cccs2)cs1	Cruzain inh noDet 6.3µM
CCOC(=O)c1cc(-c2ccccc2)n(-c2cccc(C(=O)Nc3cccc(C(C)=O)c3)c2)c1C	Cruzain inh noDet inconclusive
CCCCn1c(=O)[nH]c(=O)c2c1nc(CN1C(=O)c3ccccc3S1(=O)=O)n2CCC	Cruzain inh noDet 25µM
O=Cc1c(Sc2ccccc2)nc2ccccn2c1=O	none
N#CC1(Cc2ccccc2)c2ccccc2C=CN1C(=O)c1ccccc1 (configuration not stated)	none
CC1=C(c2ccc(C)cc2)S(=O)(=O)NC1=NCc1cccc(F)c1	none
Cc1ccc(NC(=O)c2cncc(Br)c2)c([N+](=O)[O-])c1	none
CC(C)=CCOc1ccc(/C=C/C(=O)c2ccc(OCC=C(C)C)cc2OCC(=O)O)cc1	Cruzain inh noDet inconclusive, Cruzain Triton 20µM
CCC(C)Sc1nc2c(cnn2-c2ccc(C)cc2)c(=O)[nH]1 (configuration not stated)	Cruzain inh noDet 20µM
Cc1ccc(S(=O)(=O)N2CCOCC2)cc1NC(=O)COC(=O)CNC(=O)c1ccc(C(C)(C)C)cc1	Cruzain inh noDet inconclusive
C=CCNc1ncnc2c1[nH]c1ccc(C)cc12	none
COc1cc2cc(c1Cl)N(C)C(=O)C[C@H](OC(=O)C(C)C)[C@]1(C)O[C@@H]1[C@@H](C)[C@H]1C[C@](O)(NC(=O)O1)[C@@H](OC)/C=C\C=C(\C)C2	Cruzain inh noDet inconclusive
O=C(N/N=C/c1cn(CCOc2ccccc2)c2ccccc12)c1ccncc1	Cruzain inh noDet inconclusive
O=C(O)c1cc2ccccc2c(S(=O)(=O)O)c1O	none
Cc1ccc(N(CC(=O)NCCc2ccccc2C)S(=O)(=O)N(C)C)cc1	none
CCCOc1ccc(/C=C/C(=O)Nc2ccc([N+](=O)[O-])cc2C)cc1	Cruzain inh noDet 25.1µM
Cc1cccc(-n2nc(C(=O)Nc3ccccc3)n3c(=O)cc(-c4ccccc4)nc23)c1	Cruzain inh noDet 7.9µM
COc1cc(C)ccc1OCCOc1cc(C)ccc1Cl	Cruzain inh noDet 20µM
COc1cccc(NC(=O)CSc2nc3ccc(NC(=O)c4ccco4)cc3s2)c1	none
O=C(CSc1nc2c([nH]c3ccccc32)c(=O)n1-c1cccc(Cl)c1)c1ccccc1	none
COc1ccc(N2C(=O)/C(=C/c3ccc([N+](=O)[O-])cc3)C=C2c2ccccc2)cc1	Cruzain inh noDet 16µM
CCOC(=O)c1c(NC(=O)c2cc(C(C)C)on2)sc(C)c1C	none
O=C(O)c1ccccc1C(=O)N1CCN(c2cccc(Cl)c2)CC1	none
Cc1cc(C)c(C#N)c(OCC(=O)c2ccccc2)n1	none
Cc1cc(C)c(OCC(=O)N/N=C/c2ccc3c(c2)OCO3)c(C)c1	Cruzain inh noDet 20µM
CCCSCCCNC(=O)C1CCN(C(=O)c2cnn(-c3ccccc3)c2-n2cccc2)CC1	Cruzain inh noDet inconclusive
O=C(CN1C(=O)COc2ccc(S(=O)(=O)N3CCOCC3)cc21)NCc1ccc(Cl)cc1	none
